# Bioassay records as filed in PubChem BioAssay.
# HP1b binding inh: HP1-beta chromodomain-methylated histone interaction inhibition | P83916 | AlphaScreen HP1-beta / biotin-H3K9me3 peptide binding | Potency, µM (top dose mostly 114 µM), inactives show at the highest dose activity change, negative = inhibition, actives largely listed as inhibitors | actives 0.56% (n = 390,000) | AID 540317; further: nearly all actives have a fitted effect of over 70% in size
# Target sequence (P83916 whole entry, looked up): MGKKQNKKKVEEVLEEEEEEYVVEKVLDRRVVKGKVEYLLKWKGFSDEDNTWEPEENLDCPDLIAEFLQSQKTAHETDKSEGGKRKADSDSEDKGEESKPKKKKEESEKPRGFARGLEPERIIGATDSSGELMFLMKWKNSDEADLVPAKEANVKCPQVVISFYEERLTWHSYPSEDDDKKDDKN
#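 HP1-beta protein (50 nM final) preincubated 30 min at room temperature with biotinylated H3(1-18)K9me3 peptide (50 nM) in PBS pH 7.4, 0.01% Tween-20, then compound added for 30 min. AlphaScreen streptavidin donor/nickel chelate acceptor beads (10 ug/mL final), 30 min dark, luminescence read.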
# L3MBTL1 inh: inhibitors of human L3MBTL1 | actives 0.66% (n = 230,000) | Q9Y468 | AlphaScreen L3MBTL1–H3K9me1 peptide binding | Potency, µM (titrated, usually from 57.1 µM), for the others: at the top dose activity, negative = inhibition, most hits filed as inhibitors; further: on the % scale 0 is the no-effect control and ±100 the full control effect; nearly all actives have a fitted effect of over 60% in size
#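 L3MBTL1 (50 nM) pre-complexed 30 min with biotinylated H3(1-15)K9me1 peptide (75 nM), then compounds added for 30 min at room temperature; AlphaScreen streptavidin donor/nickel chelate acceptor beads (10 ug/mL final) read after 30 min dark incubation.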
# BAZ2B block: blocks human BAZ2B | Q9UIF8 | AlphaScreen BAZ2B-H3K14Ac peptide displacement | Potency, µM (top dose mostly 114 µM), without a hit: at the top dose activity change, negative = inhibition, hits mostly inhibitors | actives 4.4% (n = 360,000) | AID 504333; further: on the % scale 0 is the no-effect control and ±100 the full control effect; nearly all actives have a fitted effect of over 60% in size
#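 AlphaScreen luminescence quantifies BAZ2B engagement of H3K14Ac peptide; the protein and biotinylated peptide are both at 50 nM final, buffer PBS pH 7.4 with 0.01% Tween-20, all steps at room temperature.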
# G9a inh: inhibitors of human histone lysine methyltransferase G9a. Q96KQ7. G9a H3K9 monomethylation, AlphaScreen, 2 h. Potency, µM (titrated, usually from 102 µM), without a hit: at the top dose activity, negative = inhibition, most hits filed as inhibitors. actives 8.8% (n = 350,000); further: on the % scale 0 is the no-effect control and ±100 the full control effect; nearly all actives have a fitted effect of over 75% in size
# Target sequence (Q96KQ7 913-1193 limits assumed): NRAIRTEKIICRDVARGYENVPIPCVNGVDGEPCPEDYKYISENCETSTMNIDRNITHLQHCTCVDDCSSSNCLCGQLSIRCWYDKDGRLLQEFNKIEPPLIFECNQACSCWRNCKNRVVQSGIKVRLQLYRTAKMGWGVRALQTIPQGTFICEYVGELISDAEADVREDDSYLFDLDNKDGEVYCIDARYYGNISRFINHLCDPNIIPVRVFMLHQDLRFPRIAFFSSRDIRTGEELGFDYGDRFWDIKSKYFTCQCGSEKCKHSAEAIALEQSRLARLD
#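 Compounds were preincubated with 20 nM G9a for 15 min, after which biotinylated H3K9 peptide (500 nM) and SAM (20 uM) started a 2 h room-temperature reaction. Monomethylated product was quantified by antibody-based AlphaScreen chemiluminescence.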
# JMJD2A Tudor: inhibitors of human JMJD2A Tudor domain | O75164 | AlphaScreen JMJD2A-Tudor / H3K4me3 peptide binding | Potency, µM (doses to about 114 µM), for inactives: at the highest dose activity change, negative = inhibition, most hits filed as inhibitors | actives 4.4% (n = 390,000); further: on the % scale 0 is the no-effect control and ±100 the full control effect; nearly all actives have a fitted effect of over 50% in size
# Sfp inh: inhibitors of Bacillus subtilis Sfp phosphopantetheinyl transferase. Biochemical Sfp PPTase activity, qHTS. Potency, µM, without a hit: largest response in the series, negative = inhibition, usual class: inhibitors. AID 1490. Q9F4F7. actives 3.5% (n = 310,000);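 further: the enzyme is Sfp with the accession as filed and its product quenches rhodamine fluorescence; 0% = enzyme reaction without inhibitor and -100% = no enzyme wells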
#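 Sfp 15 nM + cpd, 15 min RT; start w/ rhodamine-CoA 5 uM, BHQ-2-YbbR 12.5 uM (final); 50 mM Hepes pH 7.6, 10 mM MgCl2, 0.01% NP-40, 0.01% BSA; read 525/598 nm at 0 and 30 min.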
# * hit, by the source's call; ? = inconclusive; nt = no result shown; [ ] = dose if it differs, or a comment. Most compounds without a hit are left out; they make up all but 12% or so of the library. The call rests on the fitted dose curve; in most records, active means well fitted curve in the direction sought with a large enough effect; inconclusive means small, poorly fitted or top-dose-only effect, or another doubt; inactive means no such curve, though single readings can be large; an effect the other way counts as inactive or inconclusive. Potency means the concentration at half of the fitted maximal effect.
SMILES,HP1b binding inh,L3MBTL1 inh,BAZ2B block,G9a inh,JMJD2A Tudor,Sfp inh
O=C(CCc1nc(-c2cccs2)no1)Nc1ccccc1[N+](=O)[O-],-18%,nt,?,?,-20%,nt
CCOc1cc(/C=C(\C#N)C(=O)Nc2ccccn2)ccc1O,-11%,nt,-24%,45µM*,-23%,6%
N#Cc1ccccc1S(=O)(=O)N1CCN(c2nc(-c3cccnc3)nc3ccccc23)CC1,12%,-9%,14%,50µM*,?,nt
O=C(N/N=C/c1ccc(N2CCOCC2)o1)c1cccc([N+](=O)[O-])c1,-2%,-7%,-28%,10µM*,?,1.1µM*
COc1ccccc1NC(=O)CN1C(=O)C(c2ccc(F)cc2)=NC1(C)C,30%,nt,-2%,5%[59 µM],3%,nt
CCOC(=O)N/N=C(C)/C=C/c1ccco1,42%,11%,3%,11µM*,-13%,-1%
CCOC(=O)Cc1ccc(NC(=O)N2CCC(CN3CCCCCC3)CC2)cc1,4%,nt,-9%,?,-29%,nt
CCc1ccccc1NC(=O)Nc1cc(C(=O)NCc2ccccc2OC)ccc1N1CCCC1,6%,nt,-13%,4%[59 µM],-9%,nt
O=C(O)c1ccccc1OC(=O)C12CC3CC(CC(C3)C1)C2,24%,3%,-12%,nt,-4%,19%
COc1cc(OC)nc(Oc2ccccc2/C=N/O)n1,12%,nt,nt,nt,45µM*,nt
Cc1c(N2C(=O)/C(=C\c3ccccc3O)SC2=S)c(=O)n(-c2ccccc2)n1C,?,-9%,-30%,1.8µM*,18µM*,13µM*
Fc1cccc(F)c1/C=N/NC(=S)Nc1cccnc1,39%,-17%,-11%,15%,-9%,-5%
CCCNC(=O)C(=O)NCc1ccccn1,12%,1%,-21%,?,3%,-2%
O=[N+]([O-])c1ccc2nc(-c3ccccc3)[nH]c2c1,-5%,4%,-3%,20%[59 µM],-26%,7%
COc1ccc(NC(=O)CN(C)CC(=O)N2CCCCCC2)cc1,24%,1%,27%,56µM*,14µM*,nt
COc1ccc(Nc2cc(C(=O)NCc3ccco3)c3ccccc3n2)cc1,nt,-3%,-25%,-1%,nt,9%
O=S(=O)(c1ccc2nc(Nc3ccc(Br)cc3F)ccc2c1)N1CCCCC1,48%,nt,9%,0%[59 µM],-4%,nt
S=c1[nH]nc(Cc2ccccc2)n1Cc1ccco1,-19%,?,-4%,?,4µM*,4%
O=C(NC1CCSc2ccccc21)c1ccc([N+](=O)[O-])cc1 (stereo not given),31%,nt,-26%,-11%,-15%,18%
CCCCCn1c(=O)c2ccccc2n2c(CCl)nnc12,36%,nt,-14%,4%,-3%,13%
Cc1cccc(CCNC(=O)COc2cc(=O)n(C)c3ccccc23)c1,23%,6%,1%,8%,11%,4%
CC1(C)CC(=O)C2=C(C1)c1c(ccc3ccccc13)NC2c1cc([N+](=O)[O-])cc([N+](=O)[O-])c1O (stereo not given),?,-26%,50µM*,?,56µM*,4µM*
Cc1ccc2nc(C)cc(N/N=C/c3ccccc3O)c2c1,8%,-9%,-34%,16%,-35%,6%
O=C(c1cccnc1)N1CCN(CCCc2ccccc2)CC1,56µM*,0%,nt,?,5µM*,?
O=C(c1csc(Nc2cccc3ccccc23)n1)N1CCCC1,16%,nt,40µM*,-13%[59 µM],-27%,-27%
SMILES,HP1b binding inh,L3MBTL1 inh,BAZ2B block,G9a inh,JMJD2A Tudor,Sfp inh
COc1ccc(Cl)cc1C(=O)NCC(c1ccc(N(C)C)cc1)N1CCCC1 (stereo not given),48%,nt,6%,19%[59 µM],-13%,nt
C/C(CC1(O)C(=O)Nc2ccccc21)=N\O (stereo not given),19%,nt,-13%,-3%[59 µM],-11%,16%
CC[C@]12c3[nH]c4cc(-c5ccco5)ccc4c3CCN1C(=O)[C@@H](CC(=O)NCCC1=CCCCC1)C[C@@H]2C(=O)N1CCN(C(=O)c2ccco2)CC1,9%,20µM*,nt,nt,?,nt
O=[N+]([O-])c1ccc(Cl)c(CN2CCN(c3ncccn3)CC2)c1,-1%,-5%,?,71µM*,?,-11%
O=C(NNc1ccc([N+](=O)[O-])cc1)c1ccco1,11%,nt,-11%,45µM*,-4%,?
COc1cc2ncnc(N(C)Cc3csc(C)n3)c2cc1-c1ccc2c(c1)OCO2,nt,nt,nt,nt,8.9µM*,nt
COc1ccc(CCNC(=O)CSc2nnc(Cn3c(=O)sc4ccccc43)n2C)cc1OC,13%,-1%,2%,21%,-17%,9%
CCCC1=C(C(=O)OCC)C(c2ccc(N(C)C)cc2)n2ncnc2N1 (stereo not given),4%,-9%,?,45µM*,?,8%
CC(C)N(C(=O)CSc1nnc(C2CC2)n1C1CC1)c1ccccc1,13%,9%,-8%,50µM*,-11%,nt
COc1ccc2c(CNCCc3ccc(SC)cc3)c(C(=O)O)n(Cc3ccc(F)cc3)c2c1,-6%,nt,?,-30%[59 µM],?,nt
CSc1cccc(NC(=O)c2c(Cl)cnn2C)c1,9%,nt,9%,-21%[59 µM],-16%,-13%
Cn1cccc1Cc1nnc(SCC(=O)Nc2ccccc2F)n1-c1ccc(F)cc1,18%,-3%,?,45µM*,-29%,0%
Cc1ccc(S(=O)(=O)CNC(=S)c2ccc3ccccc3c2)cc1,-18%,nt,?,8.9µM*,?,56µM*
CCc1nnc2c3ccccc3nc(N3CCN(c4cc(C)ccc4C)CC3)n12,19%,nt,2%[57.1 µM],-6%[59 µM],-12%,nt
CCOc1ccc(NC(=O)CCNS(=O)(=O)c2ccc3c(c2)CCCC(=O)N3)cc1,-10%,nt,4%[57.1 µM],-10%[59 µM],-12%,nt
COc1cccc2sc(NNC(=O)C3COc4ccccc4O3)nc12 (stereo not given),43%,nt,nt,?,-24%,79µM*
Cc1ccc(S(=O)(=O)CNC(=O)c2ccccc2)cc1,66%,-4%,-34%,?,1%,10%
O=C(NCCC1=CCCCC1)Nc1ccc2nsnc2c1,76%,-1%,-29%,40µM*,26%,10%
CCc1ccc(NC(=O)NCCN2CCN(c3ccc(OC)cc3)CC2)cc1,21%,nt,?,10µM*,-30%,2%
COc1ccc(Oc2nc3c(c(=O)n(Cc4ccccc4Cl)c(=O)n3C)n2C)cc1,6%,nt,?,2%[59 µM],-9%,nt
